Laboratory results: PubChem BioAssay (NCATS)
Values without a mark were called inactive. Records with an inconclusive call do not appear. A call without a number means that no potency is given here. Active and inactive are the calls of the source. Unless noted, calls follow the shape of the dose curve; as a rule, active = well fitted curve in the direction sought with a large enough effect; inconclusive = small, poorly fitted or top-dose-only effect, or another doubt; inactive = no such curve, though single readings can be large; an effect the other way counts as inactive or inconclusive. Residues, ends and D or L forms follow the SMILES beside them. *: point of attachment. Cbz = O=C(OCc1ccccc1)*

Test system: astro (control astrocytes)
Assay: Drug repurposing screens with cells derived from glioblastoma tumor samples (AID 1345199); also: nearly all actives have a fitted effect of over 40% in size; also: potency is read from the fitted curve at half-maximal effect
Details: viability, ATP luminescence, 48 h; series mostly up to 45.9 µM
In short: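 Primary testing used CD133+ neurospheres from four GBM patients, seven concentrations, 48 h exposure and ATP-based viability; confirmation added three slower-growing patient lines.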

| Structure (SMILES) | Potency |
| --- | --- |
| CC(C)N1[N]C(=C2C=c3cc(O)ccc3=N2)c2c(N)ncnc21 | 3.55 µM (active) |
| CCCCCCCN(CC)CCCC(O)c1ccc(NS(C)(=O)=O)cc1 (centres undefined) | inactive |
| O=C1c2c(O)cccc2[C@@H]([C@@H]2O[C@H](CO)[C@@H](O)[C@H](O)[C@H]2O)c2cc(CO)cc(O)c21 | inactive |
| O=C(O)C(=O)Nc1cccc(C2=NN=N[N]2)c1 | inactive |
| COC1=C(OC)C(=O)C(CC=C(C)CCC=C(C)CCC=C(C)CCC=C(C)CCC=C(C)CCC=C(C)CCC=C(C)CCC=C(C)CCC=C(C)CCC=C(C)C)=C(C)C1=O | inactive |
| C#CCC(Cc1cnc2nc(N)nc(N)c2n1)c1ccc(C(=O)N[C@@H](CCC(=O)O)C(=O)O)cc1 (some centres undefined) | inactive |
| Cc1onc(-c2ccccc2)c1C(=O)N[C@@H]1C(=O)N2[C@@H](C(=O)O)C(C)(C)S[C@@H]12 | inactive |
| Nc1ccn(C2CO[C@H](CO)O2)c(=O)n1 (some centres undefined) | inactive |
| Cc1ccccc1C(=O)Nc1ccc(C(=O)N2CCCC(O)c3cc(Cl)ccc32)c(C)c1 (centres undefined) | inactive |
| Nc1ccn(C[C@@H](CO)OCP(=O)(O)O)c(=O)n1 | inactive |
| C[C@H]1C[C@H]2[C@@H]3CCC4=CC(=O)C=C[C@]4(C)[C@@H]3C(=O)C[C@]2(C)[C@@]1(O)C(=O)CO | inactive |
| N[C@H]1CN(c2c(F)cc3c(=O)c(C(=O)O)cn(C4C[C@@H]4F)c3c2Cl)CC12CC2 (some centres undefined) | inactive |
| CCCCCCCCCCCCCCCC(=O)OC[C@@H](NC(=O)C(Cl)Cl)[C@H](O)c1ccc([N+](=O)[O-])cc1 | inactive |
| CC1(C)[C@H](O[C@H]2O[C@H](C(=O)O)[C@@H](O)[C@H](O)[C@H]2O[C@@H]2O[C@H](C(=O)O)[C@@H](O)[C@H](O)[C@H]2O)CC[C@@]2(C)[C@H]1CC[C@]1(C)[C@H]2C(=O)C=C2[C@H]3C[C@@](C)(C(=O)O)CC[C@]3(C)CC[C@]21C | inactive |

Test system: not listed separately
Assay: qHTS assay to identify inhibitors of the type 1 interferon - major histocompatibility complex class I in skeletal muscle: Counter screen cell viability and HiBit confirmation (AID 1347412); also: nearly all actives have a fitted effect of over 60% in size; also: potency is read from the fitted curve at half-maximal effect
Details: iHSKM muscle cells + IFN-b, HiBiT or CellTiter-Glo, 24 h; Potency: HiBiT; Viability, at 45.9 µM (top of the series)
In short: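 Duplicate plates, pinned identically: one read for HiBiT-tagged endogenous HLA-B luminescence, the other for ATP-content viability via CellTiter Glo. Cells were genome-engineered human myoblasts given 4 ng/ml IFN-b; compounds 12-pt, 1:3 from 46 uM final; 24 hr exposure.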

| Structure (SMILES) | Potency |
| --- | --- |
| Cc1cnc(Nc2ccc(CN3CCOCC3)cc2)nc1Nc1cccc(S(=O)(=O)NC(C)(C)C)c1 | 8.83 µM (active) |
| CCCCC(=O)O[C@]1(C(=O)CO)[C@@H](C)C[C@H]2[C@@H]3CCC4=CC(=O)C=C[C@]4(C)[C@@]3(F)[C@@H](O)C[C@@]21C | inactive |
| CCc1ccc(C(=O)Nc2cc(CN3CCN(C)CC3)cc(C(F)(F)F)c2)cc1C#Cc1cnc2ccnn2c1 | 24.9 µM (active) |
| Cn1cc(CNCC2CCN(c3ncc(C(=O)NO)cn3)CC2)c2ccccc21 | 0.157 µM (active) |
| CC(C)c1cc(C(C)C)c(CC(=O)NS(=O)(=O)Oc2c(C(C)C)cccc2C(C)C)c(C(C)C)c1 | inactive |
| Cc1ccc2nc(NCCN)c3ncc(C)n3c2c1 | 3.13 µM (active) |
| CC(C)(N)c1ccc(-c2nc3ccccc3nc2-c2ccccc2)cc1 | inactive |
| OCCNC1CCCc2c1[nH]c1ccc(-c3ccccc3)cc21 (centres undefined) | inactive |
| c1cc(N[C@@H]2CCNC2)nc(-c2cnc3ccc(-c4cn[nH]c4)cn23)c1 | inactive |
| CC(C)c1cnn2c(NCc3ccccc3)cc(NCCCCCCN)nc12 | inactive |
| COC[C@H](NC(=O)c1cnc(C)s1)C(=O)N[C@@H](COC)C(=O)N[C@@H](Cc1ccccc1)C(=O)[C@@]1(C)CO1 | 0.198 µM (active) |
| Cc1cnc(Nc2ccc(N3CCN(C)CC3)cc2)nc1Nc1cccc(S(=O)(=O)NC(C)(C)C)c1 | 2.79 µM (active) |
| COc1cc(O)c2c(c1)C1OC1C[C@H](O)[C@H](O)C(=O)C=CC[C@H](C)OC2=O (some centres undefined) | 8.83 µM (active) |
| COc1cc(CCc2cc(NC(=O)c3ccc(N4C[C@@H](C)N[C@@H](C)C4)cc3)n[nH]2)cc(OC)c1 | inactive |
| CC(C)C[C@@H](C=O)NC(=O)[C@H](CC(C)C)NC(=O)[C@H](CC(C)C)NC(=O)OCc1ccccc1 (Cbz-Leu-Leu-Leu-aldehyde) | 6.25 µM (active) |
| CCOC(=O)[C@@H](N)Cc1ccc(-c2cc(O[C@H](c3ccc(Cl)cc3-n3ccc(C)n3)C(F)(F)F)nc(N)n2)cc1 | 19.8 µM (active) |
| Cc1cnc(NC(=O)Nc2cc(Br)c(C)cc2OC[C@@H]2CNCCO2)cn1 | inactive |
| CN(C)CCN1C(=O)c2cccc3cc(N)cc(c23)C1=O | 8.83 µM (active) |
| CC(C)C[C@H](NC(=O)[C@@H](NC(=O)c1cccc(-c2ccccc2)n1)[C@@H](C)O)B(O)O | 0.0557 µM (active) |
| N#Cc1c(C2CCNCC2)cc(-c2c(O)cccc2OCC2CC2)nc1N | inactive |
| CCS(=O)(=O)Nc1ccc2[nH]c(O)c(C(=Nc3ccc(CN4CCCCC4)cc3)c3ccccc3)c2c1 | 0.625 µM (active) |
| Cc1cc(Nc2ncc3c(n2)N(C)C(=O)N(c2cc(NC(=O)c4cccc(C(F)(F)F)c4)ccc2C)C3)n(C)n1 | 0.883 µM (active) |

Molecular target: Nuclear receptor subfamily 1 group I member 2 (Rattus norvegicus) (UniProt Q9R1A7)
Assay: qHTS assay for small molecule activators of the rat pregnane X receptor (rPXR) signaling pathway (AID 651751; call rule not given here)
Details: rPXR reporter cells, luciferase (One-Glo), 24 h

Chain of Nuclear receptor subfamily 1 group I member 2 (Rattus norvegicus) (Q9R1A7 whole entry, looked up): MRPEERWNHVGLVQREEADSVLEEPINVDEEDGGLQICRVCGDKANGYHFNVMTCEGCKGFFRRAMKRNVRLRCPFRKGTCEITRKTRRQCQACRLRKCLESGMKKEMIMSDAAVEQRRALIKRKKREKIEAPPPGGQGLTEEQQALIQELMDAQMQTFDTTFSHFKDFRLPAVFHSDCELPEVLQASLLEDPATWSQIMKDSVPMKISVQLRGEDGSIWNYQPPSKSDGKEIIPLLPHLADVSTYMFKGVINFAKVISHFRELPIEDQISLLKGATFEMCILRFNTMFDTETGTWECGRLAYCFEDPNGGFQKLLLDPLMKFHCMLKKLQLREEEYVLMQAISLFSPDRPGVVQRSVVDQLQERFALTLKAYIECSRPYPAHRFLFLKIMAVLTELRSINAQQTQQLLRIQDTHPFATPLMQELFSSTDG

| Structure (SMILES) | max response [%] |
| --- | --- |
| OC[C@@H](O)[C@@H](O)[C@H](O)[C@@H](O)CO | 14.3 |
| Cc1cc(O)c2c(c1)C(=O)c1cccc(O)c1C2=O | -1.64 |
| O=C1c2cccc(O)c2C(=O)c2c(O)cc(CO)cc21 | -0.0257 |
